Screening data (PubChem)
RBX1-CUL1 inh: human ROC1-CUL1 E3 ligase inhibition | in vitro K48 di-Ub FRET, acceptor:donor ratio, 45 min | 0.6% of 140,000 active | AID 1347404 | inhibition, % at 10 µM; in the data active = inhibition above about 25%
Target sequence (P62877 whole entry, looked up): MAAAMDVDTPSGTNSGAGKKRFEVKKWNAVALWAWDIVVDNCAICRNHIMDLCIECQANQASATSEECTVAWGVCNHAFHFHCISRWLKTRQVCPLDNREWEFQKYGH
Target sequence (Q13616 whole entry, looked up): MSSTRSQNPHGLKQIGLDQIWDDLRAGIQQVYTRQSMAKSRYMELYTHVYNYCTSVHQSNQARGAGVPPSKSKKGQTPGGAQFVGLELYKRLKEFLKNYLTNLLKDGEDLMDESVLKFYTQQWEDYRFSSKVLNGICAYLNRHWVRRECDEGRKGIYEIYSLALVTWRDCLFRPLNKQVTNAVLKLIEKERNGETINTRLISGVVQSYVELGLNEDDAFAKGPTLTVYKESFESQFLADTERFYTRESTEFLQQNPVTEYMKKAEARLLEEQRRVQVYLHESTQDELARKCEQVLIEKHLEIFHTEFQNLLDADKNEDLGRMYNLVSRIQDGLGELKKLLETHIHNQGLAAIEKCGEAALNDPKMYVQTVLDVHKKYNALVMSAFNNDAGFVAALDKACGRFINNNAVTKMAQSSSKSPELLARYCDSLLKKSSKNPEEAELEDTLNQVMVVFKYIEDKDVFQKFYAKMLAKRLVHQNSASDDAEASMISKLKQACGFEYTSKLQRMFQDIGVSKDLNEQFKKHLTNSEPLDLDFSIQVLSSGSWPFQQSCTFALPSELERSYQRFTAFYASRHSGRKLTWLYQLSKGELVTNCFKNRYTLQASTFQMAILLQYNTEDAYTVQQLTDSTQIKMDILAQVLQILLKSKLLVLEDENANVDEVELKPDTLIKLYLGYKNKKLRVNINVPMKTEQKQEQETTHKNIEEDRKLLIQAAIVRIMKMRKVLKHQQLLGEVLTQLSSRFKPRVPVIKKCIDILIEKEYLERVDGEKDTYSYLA
Starred values were filed as active, the others as inactive. This is one part of a sample in which hits are shown more often than they occur.

SMILES | RBX1-CUL1 inh
C=CCOc1cccc(NC(=O)NC2CCCCC2)c1 | 10.9
COc1ccc(OC)c(/C=C2/C(=O)NC(=O)N(c3ccccc3OC)C2=O)c1 | 0.0
Cc1ccc(C2CC(=O)CC(=NCCc3ccccc3)C2)cc1 (stereo unspecified) | -3.4
CCOC(=O)COc1c(I)cc(/C=C2/SC(=Nc3ccc(OC)cc3)NC2=O)cc1OC | 6.6
Oc1c(Cl)c(Cl)c2c(c1Cl)CC(Nc1ccc3ncccc3c1)O2 (stereo unspecified) | 81.3*
O=C1NN(c2ccc(Br)cc2)C(=O)/C1=C\C=C\c1ccco1 | 3.9
Cc1ccc(S(=O)(=O)NC(c2ccccc2)C(Cc2ccccc2)C(=O)n2nc3c(c2-c2ccccc2)C(C)CCC3C(C)C)cc1 (stereo unspecified) | 4.5
NC1NN=C(CCN2C(=O)c3ccccc3C2=O)S1 (stereo unspecified) | -1.5
CC(C)Oc1ccccc1/C=C1\C(=O)NC(=S)N(c2cccc(F)c2)C1=O | -12.7
Cc1c(/C=C/C(=O)NC2C3CC4CC(C3)CC2C4)cnn1C (stereo unspecified) | -6.4
O=C(Nc1ccccc1)c1cc(S(=O)(=O)Nc2ccc3c(c2)OCO3)ccc1Cl | 4.1
O=C(Nc1ccc2c(c1)-c1cc(NC(=O)c3ccco3)ccc1C2)c1ccco1 | -1.5
Cc1ccc(-n2c(SC(C)C)nc3sc4c(c3c2=O)C(C)CCC4)cc1 (stereo unspecified) | 0.0
Cc1cc(C)c(NC(=O)CSc2nnc(-c3ccc(Cl)cc3Cl)n2N)c(C)c1 | -5.1
COC(=O)[C@]1(C)C[C@H](C(=O)NCC2CC2)[C@H](c2ccccc2Cl)N1C | -8.2
O=C(Cc1ccccc1Cl)c1ccc(O)c(O)c1O | 100.9*
COc1ccc(C(=O)CCC(=O)N2CCCC(c3nc(C)ncc3-c3cccc(C)c3)C2)cc1 (stereo unspecified) | 1.4
c1ccc(C[n+]2cccc3c2CCCC3)nc1 | 44.9*
CCCCN1C(=O)C(=C/C=C/c2ccco2)C(=O)N(CCCC)C1=S | 31.2*
CCN1CCCC1CNC(=O)CCC1CCN(C(=O)CN2CCCCCC2)CC1 (stereo unspecified) | -5.1
CN=C1CC=CC=C(C(=O)/C=C/c2ccc(C(F)(F)F)cc2)C1=O | -1.0
COc1ccc(N2C(=O)/C(=C/c3cc(C)n(-c4ccc(Cl)c(C(=O)O)c4)c3C)C(=O)NC2=S)c(OC)c1 | 79.5*
N#Cc1ccc(-c2ccc(/C=C3\SC(=Nc4ccccc4)N(Cc4ccco4)C3=O)o2)cc1 | 53.0*
Cc1cccc(OCC(=O)N/N=C/c2cccn2-c2ccc([N+](=O)[O-])cc2)c1 | -3.1
COc1cc(Br)cc(/C=C2/C(=O)NC(=O)N(c3cc(C)cc(C)c3)C2=O)c1O | 5.3
SMILES | RBX1-CUL1 inh
COC(=O)C1C2c3ccccc3OC1(C)N=c1s/c(=C/c3ccc(OC)c(COc4ccc(F)cc4F)c3)c(=O)n12 (stereo unspecified) | -4.7
Cc1cc(-c2cccs2)c(C#N)c(SCc2ccc(Cl)nc2)n1 | -0.1
COc1cc(C(C2C(=O)Oc3ccc(C)cc3C2=O)C2C(=O)Oc3ccc(C)cc3C2=O)cc(OC)c1OC (stereo unspecified) | 4.3
Cc1nnc(N2C(=O)C(=O)C(C(=O)c3cc4ccccc4o3)C2c2cccc(Oc3ccccc3)c2)s1 (stereo unspecified) | 34.8*
CCOC(=O)c1ccc(NC(=O)NC(CC)(C(F)(F)F)C(F)(F)F)cc1 | 0.6
CC1=NN(c2ccc(C)cc2C)C(=O)C1=Nc1ccc(N(C)C)cc1 | -4.3
CCOc1ccc(S(=O)(=O)N2CCC(Cc3ccccc3)CC2)cc1 | 58.7*
Cc1ccc(C(=O)/C=C/c2ccco2)c(O)c1 | 33.8*
O=C(O)c1ccnc(SCC(=O)c2ccccc2)c1 | 6.3
CCCN1CC=C2C(C#N)C(=N)C(C#N)(C#N)C(c3cccc(Br)c3)C2C1 (stereo unspecified) | -0.8
CSc1nn(-c2nc3c(C)cccc3s2)c(N)c1C#N | 4.3
CN1CCN(C2Cc3ccccc3Sc3ccc(C#N)cc32)CC1 (stereo unspecified) | -2.3
CCCc1cc(=O)oc2c(C)c(O)c(CN3CCCC3)cc12 | -4.6
COC(=O)c1ccccc1-n1c(C)cc(/C=C2\C(=O)NC(=S)N(c3ccc(OC)cc3)C2=O)c1C | 6.4
CCOc1ccc(/C=C2\C(=O)C(C(=O)OC)=C(C)N2c2ccc(C)cc2)cc1 | 7.5
O=C(Nc1ccc2oc(-c3ccccc3F)nc2c1)c1ccccc1I | 4.5
N#C/C(=N\Nc1c(Cl)cc(Cl)cc1Cl)C(=O)c1ccccc1 | -9.6
Cc1cccc2c1N(C(=O)c1cccc(NC(=O)C(F)(F)F)c1)CCC2 | 4.5
Cc1cccc(C)c1NC(=O)CN1C(=O)S/C(=C\c2cccn2-c2cccc(C(=O)O)c2)C1=O | -2.7
CC(CNC(=O)/C=C/c1cccc(Cl)c1)NC(=O)/C=C/c1cccc(Cl)c1 (stereo unspecified) | -1.5
O=C(/C=C\c1ccccc1OC(=O)c1ccncc1)c1ccc(Cl)cc1 | 5.0
Cc1ccc(NC(=O)CN2C(=O)S/C(=C\c3ccc(N4CCOCC4)cc3C)C2=O)c(C)c1 | -7.2
Nc1nc2c(ncn2S(=O)(=O)c2cccc([N+](=O)[O-])c2)c(=O)[nH]1 | 10.9
O=C(Nc1ccc(S(=O)(=O)Nc2ccc(Cl)nn2)cc1)c1ccc(COc2cc(Cl)ccc2Cl)o1 | 35.1*
CCCC12CN3CC(C)(CN(C1)C3C1C(=O)NC(=O)N=C1C)C2=O (stereo unspecified) | 7.7
SMILES | RBX1-CUL1 inh
CCOC(=O)N1CCc2c(sc(NC(=O)CSc3nc(C)cc(C)c3C#N)c2C#N)C1 | 0.0
CCOC(=O)C1CCN(S(=O)(=O)c2ccc(OCC)cc2)CC1 | 5.7
CCN(CC)c1ccc(/C=C2\C(=O)NC(=S)N(c3ccc(Br)cc3)C2=O)cc1 | 28.1*
Cc1ccc([C@@H]2Nc3c(ccc(C(=O)O)c3C)[C@@H]3C=CC[C@@H]32)cc1 | 97.2*
CC(=O)NCC(=O)N1CCCC(CCc2ccccc2F)C1 (stereo unspecified) | -6.9
O=C(/C=C/c1cccs1)c1ccc(OS(=O)(=O)c2ccc(F)cc2)cc1 | -2.5
N/C(=N\OCc1cccc([N+](=O)[O-])c1)c1nonc1N | -2.6
N#Cc1ccc(/C=C2/SC(=Nc3ccccc3)N(Cc3ccc(C(=O)O)cc3)C2=O)cc1 | -2.1
O=C(O)CCCCCCCCc1ccc(Cl)s1 | 7.1
O=[N+]([O-])c1ccccc1N/N=C/c1ccc(Cl)cc1 | -9.9
COc1cc(-c2nnc3sc(-c4cccc(F)c4)nn23)cc(OC)c1OC | -0.3
COC(=O)c1ccc([C@@H]2Nc3c(OC)ccc(C)c3[C@@H]3C=CC[C@@H]32)cc1 | 4.4
O=S(=O)(O)c1ccc2c(S(=O)(=O)O)cccc2c1 | 5.3
Cc1cc(C)cc(N2C(=O)NC(=O)/C(=C/c3ccc(-c4cccc(C(=O)O)c4)o3)C2=O)c1 | 85.1*
COc1ccc(S(=O)(=O)N/N=C(\C)c2ccc(Cl)s2)cc1 | -2.2
CCN1CC=C2C(C#N)C(=N)C(C#N)(C#N)C(c3cccc(F)c3)C2C1 (stereo unspecified) | 46.6*
CC(C)c1cc(/C=C2\OC(=O)c3ccccc32)cc(C(C)C)c1O | -8.9
CCc1ccc(N2NC(=O)/C(=C\c3cccs3)C2=O)cc1 | 5.3
CN(C)CCOc1ccc2c(c1)C(=O)c1ccccc1CS2 | 100.6*
COC(=O)CCCNC(=O)c1ccc2oc(C(C)C)nc2c1 | 3.8
Cc1ccccc1N1C(=O)/C(=C/c2cccn2-c2cccc(C(=O)O)c2)C(=O)NC1=S | 102.3*
CC(CCc1nc2ccccc2o1)C1CCC2C3CC[C@@H]4CC(OCCC(=O)O)CC[C@]4(C)C3CC[C@]12C (stereo partly specified) | 39.5*
CCOC(=O)c1c(NC(=O)c2cc(I)ccc2Cl)sc2c1CCCC2 | -0.3
COc1cccc([C@H]2Nc3ccc(S(=O)(=O)Nc4ccc(C)c(C)c4)cc3[C@H]3C=CC[C@H]32)c1 | -5.3
COc1cc(/C=C2/C(=O)N(c3ccc(Cl)c(Cl)c3)N=C2C)cc(OC)c1O | 2.0
O=C(Oc1ccc(S(=O)(=O)O)cc1C(=O)O)c1ccc(=O)oc1 | 5.3
COc1cc(/C=C2\C(=O)NN(c3ccc(Br)cc3)C2=O)cc(OC)c1OC | -7.5
CCOC(=O)c1cc(-c2ccccc2)sc1NC(=S)NCc1cccnc1 | 0.3
CCN(CC)c1ccc(/C=N/NC(=O)C(CSCc2ccccc2)NC(=O)c2cc([N+](=O)[O-])cc([N+](=O)[O-])c2)cc1 (stereo unspecified) | 14.6
